Reference: the supplement of paper PMC10849652
Targets with a hit are over-represented here; the source holds about 8,800 in all. About 0.5% of all pairs of compound and target were hits.

Key:
Assay in all cases: log2 fold change, soluble protein after heating vs DMSO (PISA); higher = thermal stabilisation; K562 lysate, 10 uM; active = over 0.2 and 3.5 SD of the protein, either way, in both replicates (recomputed)
erlotinib = compound: C#Cc1cccc(Nc2ncnc3cc(OCCOC)c(OCCOC)cc23)c1 [erlotinib]
Outline: (§1)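 Pellets of K562 cells were dounce-homogenised in PBS pH 7.4 with 1 mM MgCl2, and the crude extract was held at 1 mg/mL protein for a 30 min treatment with 10 μM compound. Aliquots were heated for 3 min over 48°C-58°C and pooled before NP-40 was added to 0.5% at 4°C. The supernatant from 21,000xg for 90 min was quantified by TMTpro 16plex LC-MS/MS with channel sums equalised. Values are reported from duplicates as log-two fold change in thermal stability relative to solvent controls.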

[1] = compound: C/C(=N\NC(=O)C1=CC(=CC=C1)S(=O)(=O)N2CCOCC2)/C3=C(C=CC(=C3)Cl)O
Outline: as §1

[2] = compound: C1=CC(=CC=C1C2=NC3=C(N2)C=C(C=C3)C(=O)N)OC4=CC=C(C=C4)Cl
Outline: as §1

[3] = compound: C1=CC2=C(C=CC(=C2)/C=C\3/C(=O)NC(=NCC4=CC=CS4)S3)N=C1
Outline: as §1

[4] = compound: C1=CC2=NC=CN=C2C=C1/C=C/3\C(=O)NC(=O)S3
Outline: as §1

[5] = compound: C1=CC=C(C=C1)C2=NC(=C(N2)C3=CC=NC=C3)C4=CC(=C(C=C4)Cl)O
Outline: as §1

[6] = compound: C1=CC=C2C(=C1)C3=NNC4=CC=CC(=C43)C2=O
Outline: as §1

IRAK-1-4 Inhibitor I = compound: C1COCCN1CCN2C3=CC=CC=C3N=C2NC(=O)C4=CC(=CC=C4)[N+](=O)[O-] [IRAK-1-4 Inhibitor I]
Outline: as §1

ibrutinib = compound: C=CC(=O)N1CCC[C@@H](n2nc(-c3ccc(Oc4ccccc4)cc3)c3c(N)ncnc32)C1 [ibrutinib]
Outline: as §1

[7] = compound: CC(=O)c1cnc2ccc(-c3cc(Cl)c(O)c(Cl)c3)nc2c1N[C@H]1CC[C@H](CN(C)C)CC1
Outline: as §1

ralimetinib = compound: CC(C)(C)Cn1c(N)nc2ccc(-c3[nH]c(C(C)(C)C)nc3-c3ccc(F)cc3)nc21 [ralimetinib]
Outline: as §1

[8] = compound: CC(C)(O)CC(=O)NCCn1ccc2ncnc(Nc3ccc(Oc4cccc(C(F)(F)F)c4)c(Cl)c3)c21
Outline: as §1

[9] = compound: CC(C)C1=C2N=C(C=C(N2N=C1)NCC3=CC=CC=C3)NCCCCCCN
Outline: as §1

[10] = compound: CC1=C(C(CC(=O)N1)C2=CC=C(C=C2)C(F)(F)F)C(=O)NC3=C(C=C4C(=C3)C=NN4)F
Outline: as §1

[11] = compound: CC1=C(C2=C(C=C1)C(=O)C3=CC=CC=C3N2CCCN)C
Outline: as §1

[12] = compound: CC1=C(C=C(C=C1)NC(=O)C2=CC(=CC=C2)C(C)(C)C#N)NC3=CC4=C(C=C3)N=CN(C4=O)C
Outline: as §1

[13] = compound: CC1=C(C=C(C=C1)NC(=O)C2=CC(=CC=C2)N(C)C)NC(=O)C3=CC=C(C=C3)O
Outline: as §1

[14] = compound: CC1=CC=C(C=C1)SC2=C3C=C(SC3=CN=C2)C(=O)N
Outline: as §1

[15] = compound: C1CCN(C1)C(=O)NC2=CC=CC(=C2)NC3=NC=C(C(=N3)NCCC4=CN=CN4)Br
Outline: as §1

[16] = compound: C1CN(CCC1(CC2=CC=C(C=C2)Cl)N)C3=NC=NC4=C3C=CN4
Outline: as §1

Measured: log2 fold change

DENND1B (UniProt Q6P3S1)
Chain of UniProt Q6P3S1 (Q6P3S1 whole entry, looked up): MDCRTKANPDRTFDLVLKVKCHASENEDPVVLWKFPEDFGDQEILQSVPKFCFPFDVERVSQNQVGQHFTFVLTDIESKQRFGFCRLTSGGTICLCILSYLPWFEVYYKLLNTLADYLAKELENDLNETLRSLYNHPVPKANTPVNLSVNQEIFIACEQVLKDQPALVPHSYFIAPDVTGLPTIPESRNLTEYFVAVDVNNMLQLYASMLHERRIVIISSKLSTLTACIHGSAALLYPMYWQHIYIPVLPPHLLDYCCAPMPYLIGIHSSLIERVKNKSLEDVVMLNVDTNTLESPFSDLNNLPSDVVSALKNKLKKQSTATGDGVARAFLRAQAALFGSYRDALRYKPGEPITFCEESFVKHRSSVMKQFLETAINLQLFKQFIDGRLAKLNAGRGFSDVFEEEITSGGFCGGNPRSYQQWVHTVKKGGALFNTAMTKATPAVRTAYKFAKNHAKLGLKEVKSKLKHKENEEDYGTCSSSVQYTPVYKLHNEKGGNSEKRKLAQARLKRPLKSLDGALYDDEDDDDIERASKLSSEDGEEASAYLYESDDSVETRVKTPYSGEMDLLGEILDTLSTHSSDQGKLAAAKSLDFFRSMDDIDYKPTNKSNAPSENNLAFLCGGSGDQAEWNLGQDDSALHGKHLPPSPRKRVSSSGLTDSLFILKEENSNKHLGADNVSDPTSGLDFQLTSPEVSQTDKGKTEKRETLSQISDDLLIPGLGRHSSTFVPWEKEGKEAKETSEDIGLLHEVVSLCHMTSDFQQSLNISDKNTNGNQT
inactive: erlotinib -0.08 | [1] 0.153 | [2] -0.13 | [3] 0.04 | [4] 0.19 | [5] 0.019 | [6] 0.007 | IRAK-1-4 Inhibitor I 0.014 | ibrutinib 0.405 | [7] -0.034 | ralimetinib -0.039 | [8] -0.114 | [9] -0.087 | [10] 0.151 | [11] 0.174 | [12] 0.031 | [13] -0.003 | [14] 0.011

DNAJC1 (UniProt Q96KC8)
inactive: erlotinib -0.018 | [1] -0.011 | [2] -0.159 | [3] -0.053 | [4] 0.032 | [5] -0.044 | [6] -0.039 | [15] -0.011 | [16] 0.017 | IRAK-1-4 Inhibitor I 0.013 | ibrutinib -0.018 | [7] 0.018 | ralimetinib -0.007 | [8] -0.048 | [9] -0.014 | [10] 0.019 | [11] 0.019 | [12] -0.009 | [13] 0.032 | [14] 0.011

DNAH5 (UniProt Q8TE73)
inactive: erlotinib -0.006 | [1] -0.008 | [2] 0 | [3] -0.024 | [4] 0.015 | [5] 0.004 | [6] -0.056 | IRAK-1-4 Inhibitor I -0.015 | ibrutinib -0.064 | [7] -0.009 | ralimetinib -0.045 | [8] -0.138 | [9] 0.076 | [10] 0.062 | [11] 0.014 | [13] 0.019 | [14] 0.086

DCTN1 isoform 4 (UniProt Q14203)
inactive: erlotinib -0.021 | [1] -0.166 | [2] 0.065 | [3] -0.109 | [5] 0.098 | [6] 0.126 | [15] -0.141 | [16] 0 | IRAK-1-4 Inhibitor I 0.02 | [7] 0.089 | ralimetinib 0.114 | [8] -0.076 | [9] 0.1 | [10] -0.074 | [11] -0.11 | [12] 0.044 | [13] 0.036 | [14] -0.029

CLASP2 isoform 3 (UniProt O75122)
Chain of UniProt O75122 (O75122 whole entry, looked up): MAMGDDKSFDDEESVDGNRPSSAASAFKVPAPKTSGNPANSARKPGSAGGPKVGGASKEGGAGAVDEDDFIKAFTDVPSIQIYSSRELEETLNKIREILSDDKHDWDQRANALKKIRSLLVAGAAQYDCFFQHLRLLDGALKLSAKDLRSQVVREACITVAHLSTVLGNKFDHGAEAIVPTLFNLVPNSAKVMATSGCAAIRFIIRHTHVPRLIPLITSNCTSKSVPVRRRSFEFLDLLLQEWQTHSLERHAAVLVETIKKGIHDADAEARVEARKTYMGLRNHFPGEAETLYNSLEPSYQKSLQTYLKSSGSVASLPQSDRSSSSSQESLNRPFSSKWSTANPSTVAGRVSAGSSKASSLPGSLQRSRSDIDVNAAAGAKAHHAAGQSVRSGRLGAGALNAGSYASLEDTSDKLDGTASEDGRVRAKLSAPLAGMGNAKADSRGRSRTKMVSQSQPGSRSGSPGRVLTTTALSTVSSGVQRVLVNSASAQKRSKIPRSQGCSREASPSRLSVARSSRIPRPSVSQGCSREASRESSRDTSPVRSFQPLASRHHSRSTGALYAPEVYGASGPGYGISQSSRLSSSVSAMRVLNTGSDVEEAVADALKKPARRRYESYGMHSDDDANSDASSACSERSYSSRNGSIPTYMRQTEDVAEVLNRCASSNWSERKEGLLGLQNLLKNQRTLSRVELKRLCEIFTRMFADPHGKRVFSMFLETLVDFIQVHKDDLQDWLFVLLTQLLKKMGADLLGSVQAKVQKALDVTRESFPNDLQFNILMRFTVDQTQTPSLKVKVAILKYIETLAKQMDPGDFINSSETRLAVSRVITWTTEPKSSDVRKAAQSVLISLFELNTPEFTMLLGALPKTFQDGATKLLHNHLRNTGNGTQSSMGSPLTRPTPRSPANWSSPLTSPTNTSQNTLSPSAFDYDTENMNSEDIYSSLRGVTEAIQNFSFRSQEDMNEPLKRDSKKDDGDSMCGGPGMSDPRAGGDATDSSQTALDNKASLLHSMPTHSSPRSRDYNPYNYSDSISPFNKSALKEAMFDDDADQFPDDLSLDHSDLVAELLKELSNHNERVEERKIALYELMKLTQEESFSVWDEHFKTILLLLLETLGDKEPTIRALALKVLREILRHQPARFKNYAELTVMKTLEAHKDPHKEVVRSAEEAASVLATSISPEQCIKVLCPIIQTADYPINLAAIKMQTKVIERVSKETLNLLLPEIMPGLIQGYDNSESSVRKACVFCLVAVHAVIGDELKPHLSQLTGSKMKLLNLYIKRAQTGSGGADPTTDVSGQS
inactive: erlotinib 0.032 | [1] -0.014 | [2] -0.022 | [3] -0.032 | [4] -0.018 | [5] 0 | [6] -0.024 | [15] -0.024 | [16] 0.057 | IRAK-1-4 Inhibitor I -0.012 | [7] 0.004 | ralimetinib 0.019 | [8] -0.014 | [9] 0.025 | [10] 0.019 | [11] -0.008 | [12] 0.023 | [13] 0.042 | [14] 0.004

COG3 (UniProt Q96JB2)
Chain of UniProt Q96JB2 (Q96JB2 whole entry, looked up): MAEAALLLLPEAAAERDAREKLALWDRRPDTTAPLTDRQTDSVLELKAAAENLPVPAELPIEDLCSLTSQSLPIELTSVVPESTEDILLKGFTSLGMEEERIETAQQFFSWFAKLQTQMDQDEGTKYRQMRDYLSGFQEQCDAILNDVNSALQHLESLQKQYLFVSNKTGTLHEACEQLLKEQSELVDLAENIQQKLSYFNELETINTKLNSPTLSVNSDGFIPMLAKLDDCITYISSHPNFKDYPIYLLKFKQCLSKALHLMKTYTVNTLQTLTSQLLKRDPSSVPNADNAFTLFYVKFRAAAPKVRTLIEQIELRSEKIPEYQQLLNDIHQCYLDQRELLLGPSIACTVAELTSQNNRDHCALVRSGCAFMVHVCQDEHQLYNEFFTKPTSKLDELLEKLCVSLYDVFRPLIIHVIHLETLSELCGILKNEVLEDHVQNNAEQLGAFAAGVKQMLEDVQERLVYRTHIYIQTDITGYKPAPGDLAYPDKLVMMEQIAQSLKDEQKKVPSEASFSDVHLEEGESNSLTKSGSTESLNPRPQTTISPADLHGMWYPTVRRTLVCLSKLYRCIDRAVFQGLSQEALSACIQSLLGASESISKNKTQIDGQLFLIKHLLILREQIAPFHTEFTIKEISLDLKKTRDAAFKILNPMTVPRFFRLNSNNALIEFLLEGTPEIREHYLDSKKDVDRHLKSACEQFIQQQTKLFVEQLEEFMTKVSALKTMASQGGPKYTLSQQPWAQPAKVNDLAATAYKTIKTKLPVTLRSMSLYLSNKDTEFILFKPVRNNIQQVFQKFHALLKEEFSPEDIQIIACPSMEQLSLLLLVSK
inactive: erlotinib 0.045 | [1] 0.053 | [2] -0.037 | [3] -0.049 | [4] -0.008 | [5] -0.022 | [6] -0.056 | [15] -0.02 | [16] -0.01 | IRAK-1-4 Inhibitor I 0.012 | ibrutinib 0.026 | [7] -0.008 | ralimetinib 0.052 | [8] -0.042 | [9] -0.04 | [10] 0.006 | [11] -0.019 | [12] 0.02 | [13] 0.044 | [14] 0.02

DAZAP1 (UniProt Q96EP5)
Chain of UniProt Q96EP5 (Q96EP5 whole entry, looked up): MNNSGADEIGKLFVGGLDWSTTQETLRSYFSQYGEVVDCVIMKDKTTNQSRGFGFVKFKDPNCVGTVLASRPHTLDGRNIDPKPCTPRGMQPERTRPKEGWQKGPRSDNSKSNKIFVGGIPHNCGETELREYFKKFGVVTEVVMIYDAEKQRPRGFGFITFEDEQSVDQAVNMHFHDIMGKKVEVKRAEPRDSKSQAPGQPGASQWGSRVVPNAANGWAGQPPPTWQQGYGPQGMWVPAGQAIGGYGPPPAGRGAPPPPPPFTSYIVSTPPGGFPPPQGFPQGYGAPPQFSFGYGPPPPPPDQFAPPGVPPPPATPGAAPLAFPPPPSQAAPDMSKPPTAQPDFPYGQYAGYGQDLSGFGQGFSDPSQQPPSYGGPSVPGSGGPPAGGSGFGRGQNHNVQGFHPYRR
active: [12] -0.359
inactive: erlotinib -0.017 | [1] 0.008 | [2] 0.03 | [3] 0.023 | [4] 0.026 | [5] 0.017 | [6] -0.047 | [15] 0.02 | [16] -0.004 | IRAK-1-4 Inhibitor I 0.012 | ibrutinib -0.031 | [7] -0.011 | ralimetinib -0.124 | [8] 0.133 | [9] -0.023 | [10] -0.062 | [11] -0.015 | [13] -0.031 | [14] -0.009

CLUH (UniProt O75153)
inactive: erlotinib -0.011 | [1] 0.018 | [2] -0.006 | [3] 0.051 | [4] 0.21 | [5] -0.013 | [6] -0.014 | [15] -0.009 | [16] -0.005 | IRAK-1-4 Inhibitor I -0.007 | [7] 0.093 | ralimetinib 0.008 | [8] -0.004 | [9] -0.044 | [10] -0.01 | [11] 0 | [12] -0.001 | [13] 0.006 | [14] 0.008

CNNM2 (UniProt Q9H8M5)
inactive: erlotinib -0.109 | [1] -0.206 | [2] 0.038 | [3] 0.058 | [5] -0.106 | [6] -0.029 | [15] 0.045 | [16] 0.201 | IRAK-1-4 Inhibitor I 0.098 | [7] 0.004 | ralimetinib 0.31 | [9] 0.048 | [11] -0.031 | [12] -0.054 | [13] -0.157 | [14] -0.015
active: [8] 0.348

CUX1 isoform 2 (UniProt Q13948)
inactive: erlotinib -0.029 | [1] -0.003 | [2] -0.229 | [3] 0.034 | [5] -0.011 | [6] 0.02 | [15] -0.015 | [16] -0.008 | IRAK-1-4 Inhibitor I 0.029 | [7] 0.07 | ralimetinib -0.069 | [8] 0.052 | [9] -0.16 | [11] -0.027 | [12] 0.385 | [13] 0.043 | [14] -0.086

CLCN3 isoform 2 (UniProt P51790)
Chain of UniProt P51790 (P51790 whole entry, looked up): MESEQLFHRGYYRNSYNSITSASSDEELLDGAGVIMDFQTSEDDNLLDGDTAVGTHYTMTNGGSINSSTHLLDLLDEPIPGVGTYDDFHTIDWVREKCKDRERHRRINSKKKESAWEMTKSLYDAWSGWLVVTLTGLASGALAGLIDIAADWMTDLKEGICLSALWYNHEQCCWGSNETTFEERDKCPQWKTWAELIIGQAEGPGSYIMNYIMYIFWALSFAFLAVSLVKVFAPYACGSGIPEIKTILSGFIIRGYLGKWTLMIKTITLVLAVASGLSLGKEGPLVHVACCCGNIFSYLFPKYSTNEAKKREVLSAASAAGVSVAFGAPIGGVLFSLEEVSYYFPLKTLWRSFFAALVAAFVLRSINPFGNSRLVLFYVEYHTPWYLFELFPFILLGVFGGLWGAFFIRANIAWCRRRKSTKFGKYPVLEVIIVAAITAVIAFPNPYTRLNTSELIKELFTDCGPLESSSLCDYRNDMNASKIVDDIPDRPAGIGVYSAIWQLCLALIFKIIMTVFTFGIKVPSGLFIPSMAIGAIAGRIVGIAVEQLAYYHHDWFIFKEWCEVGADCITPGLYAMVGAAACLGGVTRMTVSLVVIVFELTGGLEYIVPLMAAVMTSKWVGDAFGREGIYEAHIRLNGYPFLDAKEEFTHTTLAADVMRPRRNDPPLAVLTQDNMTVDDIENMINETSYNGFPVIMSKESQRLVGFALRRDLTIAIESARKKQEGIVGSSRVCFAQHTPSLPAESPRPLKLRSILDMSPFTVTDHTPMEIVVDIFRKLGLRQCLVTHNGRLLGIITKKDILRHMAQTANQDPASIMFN
inactive: erlotinib 0.003 | [1] 0.083 | [2] -0.061 | [3] -0.005 | [4] -0.004 | [5] -0.042 | [6] 0.013 | [15] -0.032 | [16] 0.029 | IRAK-1-4 Inhibitor I 0.068 | [7] 0.029 | ralimetinib 0.02 | [8] -0.032 | [9] -0.035 | [10] -0.017 | [11] -0.066 | [12] 0.029 | [13] 0.048 | [14] -0.013

DPY19L3 (UniProt Q6ZPD9)
inactive: erlotinib -0.131 | [1] 0.007 | [2] -0.097 | [3] 0.101 | [4] 0.211 | [6] -0.2 | [15] 0.005 | [16] 0.008 | ibrutinib -0.111 | [7] 0.012 | [9] -0.224 | [12] 0.047 | [14] -0.017

DDA1 (UniProt Q9BW61)
inactive: erlotinib -0.004 | [1] -0.001 | [2] 0.036 | [3] -0.03 | [4] 0.008 | [5] -0.093 | [6] 0.016 | [15] -0.017 | [16] -0.01 | IRAK-1-4 Inhibitor I 0.012 | ibrutinib 0.108 | [7] -0.003 | ralimetinib 0 | [8] 0.019 | [9] -0.072 | [10] 0.028 | [11] 0.022 | [12] 0.01 | [13] 0.018 | [14] -0.017

DDX4 (UniProt Q9NQI0)
inactive: erlotinib -0.043 | [1] 0.165 | [2] -0.112 | [3] -0.028 | [4] -0.055 | [5] 0.114 | [6] -0.004 | [15] 0.002 | [16] 0.011 | IRAK-1-4 Inhibitor I -0.109 | ibrutinib 0.019 | [7] -0.004 | ralimetinib 0.04 | [8] 0.087 | [9] -0.032 | [10] 0.008 | [11] 0.1 | [13] -0.051 | [14] -0.026

CNOT4 isoform 9 (UniProt O95628)
inactive: erlotinib 0 | [1] 0.005 | [2] 0.015 | [3] -0.04 | [4] 0 | [5] -0.105 | [6] 0.015 | [15] 0.003 | [16] -0.013 | IRAK-1-4 Inhibitor I 0.054 | ibrutinib 0.052 | [7] -0.019 | ralimetinib 0.043 | [8] -0.084 | [9] -0.003 | [11] 0.032 | [12] -0.138 | [13] -0.02 | [14] 0.013

CLCN3 (UniProt P51790)
inactive: erlotinib -0.047 | [1] 0.043 | [2] -0.067 | [3] 0.06 | [4] 0.016 | [5] -0.02 | [6] 0.084 | [15] -0.043 | [16] -0.117 | IRAK-1-4 Inhibitor I 0.083 | [7] 0.038 | ralimetinib 0.038 | [8] 0.05 | [9] -0.089 | [10] -0.03 | [11] 0.024 | [12] -0.155 | [13] -0.017 | [14] 0.079

CLPB isoform 2 (UniProt Q9H078)
Chain of UniProt Q9H078 (Q9H078 whole entry, looked up): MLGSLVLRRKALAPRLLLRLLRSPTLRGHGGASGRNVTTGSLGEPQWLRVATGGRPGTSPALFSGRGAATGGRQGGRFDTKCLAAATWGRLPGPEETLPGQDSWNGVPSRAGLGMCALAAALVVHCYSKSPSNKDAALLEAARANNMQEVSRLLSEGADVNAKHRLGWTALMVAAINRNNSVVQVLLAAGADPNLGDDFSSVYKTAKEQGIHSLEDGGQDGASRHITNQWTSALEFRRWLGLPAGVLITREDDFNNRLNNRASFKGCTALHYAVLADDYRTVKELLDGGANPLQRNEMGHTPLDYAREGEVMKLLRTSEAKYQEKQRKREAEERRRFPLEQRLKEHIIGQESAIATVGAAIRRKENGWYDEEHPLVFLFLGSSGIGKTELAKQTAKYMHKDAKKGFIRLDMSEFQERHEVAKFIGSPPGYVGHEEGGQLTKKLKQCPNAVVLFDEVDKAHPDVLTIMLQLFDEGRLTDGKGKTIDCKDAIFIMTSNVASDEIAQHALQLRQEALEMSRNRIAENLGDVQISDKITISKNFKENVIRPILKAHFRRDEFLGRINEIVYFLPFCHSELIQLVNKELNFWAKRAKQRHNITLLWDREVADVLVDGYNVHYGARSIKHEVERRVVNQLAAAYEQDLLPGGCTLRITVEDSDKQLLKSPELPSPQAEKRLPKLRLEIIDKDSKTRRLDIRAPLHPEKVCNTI
inactive: erlotinib 0.023 | [1] -0.029 | [2] -0.028 | [3] 0.02 | [4] -0.047 | [5] -0.018 | [6] 0.006 | [15] 0.022 | [16] 0.055 | IRAK-1-4 Inhibitor I -0.002 | [7] -0.016 | ralimetinib 0.002 | [8] -0.024 | [9] -0.006 | [10] 0.002 | [11] -0.054 | [12] -0.011 | [13] 0.025 | [14] 0.012
